Compound activity from PubChem BioAssay.
p53 reactivation: re-activators of mutant p53; H1299 p53-A138V BP100-luciferase reporter, luminescence, 24 h; Potency, µM (top dose mostly 92.2 µM), inactives show at the highest dose activity change, positive = activation, hits mostly activators; 0.063% of 320,000 active; further: % of control where 0% means no effect; nearly all actives have a fitted effect of over 45% in size
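H1299 (p53-null), stable ts p53-A138V + BP100-Luc; 1000 cells/well, Opti-MEM/10% FBS; cpd 4 pt, 1:5; 24 h, 37 deg C, 5% CO2; detection reagent 10 min RT; luminescence.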
MCF10A rerep: induces DNA re-replication in MCF 10a normal breast cells | Potency, µM (doses to about 46.1 µM), for inactives: at the top dose activity, positive = re-replication, actives largely listed as activators | 2.9% of 350,000 active | MCF 10A DNA re-replication, Hoechst nuclear intensity, 48 h | AID 624296; further: % of control where 0% means no effect; nearly all actives have a fitted effect of over 50% in size
ELG1 DNA repair: inhibitors of ELG1-dependent DNA repair in HEK293T cells. AID 504467. Potency, µM (top dose mostly 46.1 µM), without a hit: at the highest dose activity change, negative = inhibition, hits mostly inhibitors. HEK293T ELG1-luciferase reporter, luminescence, 16 h; DNA damage induced by 5-fluorouridine. 2.3% of 330,000 active; further: on the % scale 0 is the no-effect control and ±100 the full control effect; nearly all actives have a fitted effect of over 55% in size
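Quantitative HTS, concentration-response format. 2,000 cells/well co-treated with 5-fluorouridine and compound, 16 hr in 5% CO2 at 37 °C; ONE-Glo luminescence read after 30 min.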
ELG1 genotox: inducers of genotoxicity in HEK293T ELG1-luciferase cells. HEK293T ELG1-luciferase reporter, luminescence, 16 h. Potency, µM (top dose mostly 46 µM), inactives show at the highest dose activity change, positive = activation, hits mostly activators. 1.3% of 330,000 active; further: % of control where 0% means no effect; nearly all actives have a fitted effect of over 60% in size
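Genotoxicity was scored as increased ELG1-luciferase reporter signal, measured by ONE-Glo luminescence (30 min, room temperature). Compound or vehicle exposure of the HEK293T reporter cells lasted 16 hr at 37°C.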
SW480 rereplic: DNA re-replication induction in SW480 cells; SW480 DNA re-replication, Hoechst DNA content imaging, 48 h; Potency, µM (titrated, usually from 46.1 µM), for the others: top-dose re-replication activation, usual class: activators; 1.8% of 340,000 active; further: % of control where 0% means no effect; nearly all actives have a fitted effect of over 55% in size
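DNA re-replication was detected as more nuclei of elevated Hoechst intensity after 48 hr exposure to compound (23 nL pinned per well of 250 cells).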
AT treatment: potential ataxia-telangiectasia treatments restoring KAP-1 phosphorylation. Potency, µM (highest dose often 57.5 µM), for inactives: at the top dose activation, hits mostly activators. 0.19% of 320,000 active. F2112 A-T fibroblasts, KAP-1 phosphorylation AlphaLISA; neocarzinostatin DNA damage 30 min before lysis; further: % of control where 0% means no effect; nearly all actives have a fitted effect of over 45% in size
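hTERT-immortalized A-T patient fibroblasts (F2112), 500 cells/well in OPTI-MEM, 1% FBS, got compounds for 60 min, then NCS for 30 min at 37C. Lysates were then assayed for phospho-KAP-1 by AlphaLISA (anti-pKAP1 donor, anti-KAP1 acceptor beads), 6 hr at 25C.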
The depositor's hits bear a star; [ ] = dose if it differs, or a comment. This is a sample that favours compounds with a hit; in the whole collection about 7.1% have one here. The call rests on the fitted dose curve; in most records, active means well fitted curve in the direction sought with a large enough effect; inconclusive means small, poorly fitted or top-dose-only effect, or another doubt; inactive means no such curve, though single readings can be large; an effect the other way counts as inactive or inconclusive. Potency means the concentration at half of the fitted maximal effect.

Results for COc1ccc(-c2cc(=O)c3c(O)c(OC)c(O)cc3o2)cc1 ?
p53 reactivation: 11%; MCF10A rerep: 0%; ELG1 DNA repair: inconclusive; ELG1 genotox: 1.8µM*; SW480 rereplic: inconclusive; AT treatment: -7%

How did COc1ccc(-c2nnc(-c3cc(OC)c(OC)c(OC)c3)o2)cc1OC do in these assays?
p53 reactivation: -16%; MCF10A rerep: inconclusive; ELG1 DNA repair: 23µM*; ELG1 genotox: -10%; SW480 rereplic: -7%

What do the screens show for `COc1ccc(CC(=O)Nc2nnc(C(C)C)s2)cc1OC`?
p53 reactivation: -8%; MCF10A rerep: 0%; ELG1 DNA repair: -2%; ELG1 genotox: -13%; SW480 rereplic: 0%; AT treatment: -1%

What do the screens show for `NNC(=O)c1cc2cc(Oc3ccccc3)ccc2[nH]1`?
MCF10A rerep: inconclusive; ELG1 DNA repair: -1%; ELG1 genotox: -3%; SW480 rereplic: 5.8µM*; AT treatment: 0%

How did Cc1ccc(/C=N/NC(=O)CCCOc2ccc(Cl)cc2Cl)cc1[N+](=O)[O-] do in these assays?
p53 reactivation: -6%; MCF10A rerep: inconclusive; ELG1 DNA repair: inconclusive; ELG1 genotox: 0%; SW480 rereplic: -2%; AT treatment: -1%

How did CCOC(=O)N1CCC(NC(=O)c2ccc3c(c2)N(Cc2ccc(F)cc2)CCS3)CC1 do in these assays?
p53 reactivation: -2%; MCF10A rerep: 0%; ELG1 DNA repair: 18µM*; ELG1 genotox: -27%; SW480 rereplic: 7%; AT treatment: 5%

How did Oc1ccc(CCNc2ncnc3ccc(Cl)cc23)cc1 do in these assays?
MCF10A rerep: 8.2µM*; ELG1 DNA repair: inconclusive; ELG1 genotox: -15%; SW480 rereplic: -62%; AT treatment: 1%

What do the screens show for `CCN(CC(=O)Nc1ccc(NC(C)=O)cc1)C(=O)c1ccc(=O)n(C)n1`?
p53 reactivation: -5%; MCF10A rerep: -7%; ELG1 DNA repair: 26%; ELG1 genotox: 1%; SW480 rereplic: -4%; AT treatment: 9%

How did CCOC(=O)CC(NC(=O)Cc1cccs1)c1ccccc1Cl (stereo unspecified) do in these assays?
p53 reactivation: 2%; MCF10A rerep: -1%; ELG1 DNA repair: -21%; ELG1 genotox: -5%; SW480 rereplic: 8%; AT treatment: -1%

How did O=C(CCc1ccccc1)NC(NC(=S)Nc1ccc(Br)cc1)C(Cl)(Cl)Cl (stereo unspecified) do in these assays?
p53 reactivation: -6%; MCF10A rerep: -4%; ELG1 DNA repair: inconclusive; ELG1 genotox: 0%; SW480 rereplic: -2%; AT treatment: -1%

What do the screens show for `COc1ccc(-c2cc3c(=O)n(CC(=O)NCCCN4CCC(Cc5ccccc5)CC4)ncn3n2)cc1`?
p53 reactivation: inconclusive; MCF10A rerep: -14%; ELG1 DNA repair: inconclusive; ELG1 genotox: inconclusive; SW480 rereplic: 5.8µM*; AT treatment: -5%

Results for COc1ccccc1-c1cc(SC)c(C#N)c(=O)o1 ?
p53 reactivation: -34%; MCF10A rerep: 7.3µM*; ELG1 DNA repair: inconclusive; ELG1 genotox: -9%; SW480 rereplic: 18µM*; AT treatment: -3%

What do the screens show for `O=C(Cn1c(=O)oc2ccccc21)N1CCN(S(=O)(=O)c2ccccc2)CC1`?
p53 reactivation: 1%; MCF10A rerep: 0%; ELG1 DNA repair: 5%; ELG1 genotox: -1%; SW480 rereplic: -2%; AT treatment: 4%

Results for COCCCn1c(=O)/c(=C\c2ccccc2OC(C)C)s/c1=C(/C#N)C(=O)Nc1ccc(C(=O)O)cc1 ?
p53 reactivation: -5%; MCF10A rerep: 26µM*; ELG1 DNA repair: inconclusive; ELG1 genotox: -10%; SW480 rereplic: inconclusive; AT treatment: -7%

Results for Cc1cc(-c2ccccc2)cc(=O)[nH]1 ?
MCF10A rerep: -4%; SW480 rereplic: -1%

How did Cc1ccc2nc3c(cc(C(=O)NC4CCS(=O)(=O)C4)n3Cc3ccccc3)c(=O)n2c1 (stereo unspecified) do in these assays?
p53 reactivation: -4%; MCF10A rerep: 23µM*; ELG1 DNA repair: inconclusive; ELG1 genotox: -5%; SW480 rereplic: 23µM*; AT treatment: 32µM*

What do the screens show for `N=C1C(c2nc3ccccc3s2)=C(O)CN1Cc1ccco1`?
p53 reactivation: inconclusive; MCF10A rerep: 12%; ELG1 DNA repair: inconclusive; ELG1 genotox: 9.2µM*; SW480 rereplic: inconclusive; AT treatment: 0%

Results for Cc1ccc(NS(=O)(=O)c2cc(NC(=O)c3ccc4c(c3)NC(=O)CS4)ccc2Cl)c(C)c1 ?
p53 reactivation: -6%; MCF10A rerep: -12%; ELG1 DNA repair: 23µM*; ELG1 genotox: -17%; SW480 rereplic: -7%; AT treatment: 0%

How did COc1ccc(S(=O)(=O)Cc2ccc(C(=O)NCc3ccco3)o2)cc1 do in these assays?
p53 reactivation: 1%; MCF10A rerep: -1%; ELG1 DNA repair: -10%; ELG1 genotox: -4%; SW480 rereplic: 2%; AT treatment: 0%

Results for CN(C)c1ccc(/C=N/N(CCO)C2=NS(=O)(=O)c3ccccc32)cc1 ?
p53 reactivation: 4%; MCF10A rerep: 0%; ELG1 DNA repair: 0%; ELG1 genotox: 3%; SW480 rereplic: -1%; AT treatment: 14%

Results for CCN(CC)[C@@H](C)CN1c2ccccc2Sc2ccccc21 ?
MCF10A rerep: 11%[20.6 µM]; SW480 rereplic: 18%[20.6 µM]

Results for Clc1ccc(Cn2ncc3c(NCc4ccccc4)ncnc32)cc1 ?
p53 reactivation: 2%; MCF10A rerep: 6.5µM*; ELG1 DNA repair: inconclusive; ELG1 genotox: 0%; SW480 rereplic: inconclusive; AT treatment: 3%

Results for COc1ccc(C(=O)N(C)Cc2cnn(Cc3ccccc3)c2)cc1S(=O)(=O)N1CCOCC1 ?
p53 reactivation: 3%; MCF10A rerep: 3.7µM*; ELG1 DNA repair: 1%; ELG1 genotox: -1%; SW480 rereplic: 4.1µM*; AT treatment: -5%

Results for Cc1cc(Cl)ccc1OCC(=O)OCC(=O)NC1CCS(=O)(=O)C1 (stereo unspecified) ?
p53 reactivation: -11%; MCF10A rerep: 13%; ELG1 DNA repair: 16%; ELG1 genotox: 2%; SW480 rereplic: -16%; AT treatment: 0%

How did O=[N+]([O-])c1ccc(CSc2nnc(SCc3ccccc3)s2)cc1 do in these assays?
p53 reactivation: 1%; MCF10A rerep: 6.5µM*; ELG1 DNA repair: 4%; ELG1 genotox: 1%; SW480 rereplic: -9%; AT treatment: 2%
